Reference: article PMC7826789 (International Journal of Molecular Sciences, 2021)

Tests used:
Settings in all cases: Compound Concentration (nM):1000
PDGFRB = tested on: PDGFRB
PDPK1 = tested on: PDPK1
PFCDPK1(P.falciparum) = tested on: T1, PFCDPK1(P.falciparum)
T1 construct: gene CDPK1

PFPK5(P.falciparum) = tested on: T2, PFPK5(P.falciparum)
T2 construct: gene MAL13P1.279

PFTAIRE2 = tested on: T3, PFTAIRE2
T3 construct: gene CDK15

PFTK1 = tested on: T4, PFTK1
T4 construct: gene CDK14

PHKG1 = tested on: PHKG1
PHKG2 = tested on: PHKG2
PIK3C2B = tested on: PIK3C2B
PIK3C2G = tested on: PIK3C2G
PIK3CA(C420R) = tested on: PIK3CA(C420R)
PIK3CA(E542K) = tested on: PIK3CA(E542K)
PIK3CA(E545A) = tested on: PIK3CA(E545A)
PIK3CA(E545K) = tested on: PIK3CA(E545K)
PIK3CA(H1047L) = tested on: PIK3CA(H1047L)
PIK3CA(H1047Y) = tested on: PIK3CA(H1047Y)
PIK3CA(I800L) = tested on: PIK3CA(I800L)
PIK3CA(M1043I) = tested on: PIK3CA(M1043I)
PIK3CA(Q546K) = tested on: PIK3CA(Q546K)
PIK3CA = tested on: PIK3CA
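Further: KINOMEscan scanMAX binding as percent activity remaining versus control; lower means stronger binding.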

| Compound | Percent Control (PDGFRB) | Percent Control (PDPK1) | Percent Control (PFCDPK1(P.falciparum)) | Percent Control (PFPK5(P.falciparum)) | Percent Control (PFTAIRE2) | Percent Control (PFTK1) | Percent Control (PHKG1) | Percent Control (PHKG2) | Percent Control (PIK3C2B) | Percent Control (PIK3C2G) | Percent Control (PIK3CA(C420R)) | Percent Control (PIK3CA(E542K)) | Percent Control (PIK3CA(E545A)) | Percent Control (PIK3CA(E545K)) | Percent Control (PIK3CA(H1047L)) | Percent Control (PIK3CA(H1047Y)) | Percent Control (PIK3CA(I800L)) | Percent Control (PIK3CA(M1043I)) | Percent Control (PIK3CA(Q546K)) | Percent Control (PIK3CA) |
| --- | --- | --- | --- | --- | --- | --- | --- | --- | --- | --- | --- | --- | --- | --- | --- | --- | --- | --- | --- | --- |
| Cl.O=C(Nc1ccc(Oc2ccc3[nH]c(NC(=O)c4ccco4)nc3c2)cc1)Nc1cc(C(F)(F)F)ccc1F [GW683134A] | 0.3% | 67% | 84% | 100% | 87% | 100% | 100% | 95% | 100% | 83% | 100% | 99% | 100% | 100% | 78% | 100% | 100% | 100% | 100% | 100% |
| COc1ccc2cc(-c3c(-c4ccncc4)nc(-c4ccc(S(C)(=O)=O)cc4C)n3C)ccc2c1 [SB-633825] | 70% | 100% | 61% | 77% | 45% | 80% | 100% | 84% | 76% | 81% | 88% | 79% | 84% | 81% | 100% | 91% | 83% | 83% | 91% | 70% |
| C/C(Nc1ccc(S(N)(=O)=O)cc1)=C1/C(=O)Nc2ccccc21 [GW335962X] | 59% | 100% | 77% | 91% | 95% | 72% | 94% | 53% | 100% | 90% | 95% | 100% | 100% | 100% | 100% | 85% | 100% | 100% | 100% | 100% |
| C[C@@H](Oc1cc(-n2cnc3ccc(OC4CCN(C)CC4)cc32)sc1C(N)=O)c1ccccc1Cl [GSK579289A] | 12% | 100% | 74% | 76% | 74% | 95% | 86% | 81% | 32% | 78% | 60% | 80% | 67% | 78% | 76% | 100% | 78% | 72% | 100% | 65% |
| COc1cccc(-n2ncc3c(N/N=C/c4ccncc4)ncnc32)c1 [GW784752X] | 60% | 92% | 33% | 100% | 74% | 95% | 37% | 93% | 100% | 98% | 100% | 100% | 100% | 92% | 100% | 100% | 96% | 100% | 100% | 100% |
| COc1cc2ncnc(Nc3ccc4c(cnn4Cc4ccccc4)c3)c2cc1OC.Cl [GW282449A] | 100% | 100% | 57% | 100% | 100% | 100% | 100% | 100% | 100% | 97% | 100% | 100% | 100% | 100% | 100% | 100% | 99% | 100% | 100% | 100% |
| NS(=O)(=O)c1ccc(Nc2ncc(-c3ccccc3)o2)cc1 [GW572399X] | 3.4% | 100% | 27% | 100% | 98% | 100% | 100% | 100% | 100% | 100% | 100% | 100% | 100% | 100% | 93% | 100% | 100% | 93% | 100% | 100% |
| NS(=O)(=O)c1ccc(N/N=C2\C(=O)Nc3ccc(C(=O)NCc4ccncc4)cc32)cc1 [GW300657X] | 74% | 65% | 85% | 57% | 49% | 73% | 100% | 70% | 100% | 86% | 90% | 85% | 100% | 75% | 89% | 72% | 85% | 94% | 83% | 100% |
| Cl.O=C(O[C@H]1CN[C@H](C#Cc2cc3ncnc(Nc4ccc5c(cnn5Cc5ccccc5)c4)c3s2)C1)N1CCOCC1 [GSK200398A] | 100% | 89% | 88% | 100% | 91% | 100% | 96% | 98% | 88% | 84% | 100% | 100% | 100% | 85% | 100% | 100% | 83% | 100% | 98% | 100% |
| Cl.O=S1CCN(Cc2ccc(-c3ccc4ncnc(Nc5ccc(OCc6ccccc6)c(F)c5)c4c3)o2)CC1 [GW576924A] | 100% | 100% | 83% | 100% | 100% | 100% | 100% | 100% | 100% | 78% | 100% | 100% | 100% | 100% | 100% | 100% | 100% | 88% | 100% | 100% |
